Compounds with a hit are over-represented: about 12% of the library has one in this group of screens.
L3MBTL1 inh = inhibitors of human L3MBTL1 | AlphaScreen L3MBTL1–H3K9me1 peptide binding | actives 0.66% (n = 230,000) | Potency, µM (titrated, usually from 57.1 µM), without a hit: at the top dose activity, negative = inhibition, most hits filed as inhibitors | Q9Y468; further: on the % scale 0 is the no-effect control and ±100 the full control effect; nearly all actives have a fitted effect of over 60% in size
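Displacement of a biotinylated histone H3(1-15) peptide monomethylated at Lys9 (75 nM) from L3MBTL1 (50 nM) was measured by AlphaScreen after a 30 min room-temperature compound incubation; cefsulodin titration served as intraplate control.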
JMJD2A Tudor inh = blocks the human JMJD2A Tudor domain; O75164; AlphaScreen JMJD2A-Tudor / H3K4me3 peptide binding; Potency, µM (series often up to 114 µM), for inactives: at the top dose activity change, negative = inhibition, usual class: inhibitors; actives 4.4% (n = 390,000); further: on the % scale 0 is the no-effect control and ±100 the full control effect; nearly all actives have a fitted effect of over 50% in size
G9a block = G9a (human) methyltransferase inhibition. Q96KQ7. G9a H3K9 monomethylation, AlphaScreen, 2 h. Potency, µM (series often up to 102 µM), without a hit: at the highest dose activity, negative = inhibition, usual class: inhibitors. actives 8.8% (n = 350,000). AID 504332; further: on the % scale 0 is the no-effect control and ±100 the full control effect; nearly all actives have a fitted effect of over 75% in size
Target sequence (Q96KQ7 913-1193 limits assumed): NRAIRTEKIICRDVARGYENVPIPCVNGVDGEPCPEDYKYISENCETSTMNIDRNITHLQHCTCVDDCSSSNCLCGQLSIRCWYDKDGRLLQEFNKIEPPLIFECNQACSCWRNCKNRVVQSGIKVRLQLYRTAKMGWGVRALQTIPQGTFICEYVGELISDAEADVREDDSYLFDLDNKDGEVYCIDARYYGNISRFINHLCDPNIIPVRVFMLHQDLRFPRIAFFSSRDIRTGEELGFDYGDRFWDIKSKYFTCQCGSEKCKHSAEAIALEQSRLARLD
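AlphaScreen detection with an anti-monomethyl H3K9 antibody quantified product after a 2 h room-temperature reaction containing 500 nM biotinylated H3K9 peptide, 20 µM SAM and 20 nM enzyme, which had been preincubated 15 min with compound.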
BAZ2B block = BAZ2B (human) inhibition; Q9UIF8; actives 4.4% (n = 360,000); AID 504333; Potency, µM (highest dose often 114 µM), inactives show at the highest dose activity change, negative = inhibition, actives largely listed as inhibitors; AlphaScreen BAZ2B-H3K14Ac peptide displacement; further: on the % scale 0 is the no-effect control and ±100 the full control effect; nearly all actives have a fitted effect of over 60% in size
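Complex of BAZ2B and biotin-H3K14Ac (50 nM apiece) forms over 30 min at RT, then faces library compounds up to 110 uM for another 30 min; AlphaScreen beads added, 20 min dark incubation, luminescence read.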
HP1b binding inh = inhibitors of HP1-beta chromodomain binding to methylated histone tails. P83916. actives 0.56% (n = 390,000). Potency, µM (highest dose often 114 µM), for inactives: at the highest dose activity change, negative = inhibition, most hits filed as inhibitors. AID 540317. AlphaScreen HP1-beta / biotin-H3K9me3 peptide binding; further: nearly all actives have a fitted effect of over 70% in size
Target sequence (P83916 whole entry, looked up): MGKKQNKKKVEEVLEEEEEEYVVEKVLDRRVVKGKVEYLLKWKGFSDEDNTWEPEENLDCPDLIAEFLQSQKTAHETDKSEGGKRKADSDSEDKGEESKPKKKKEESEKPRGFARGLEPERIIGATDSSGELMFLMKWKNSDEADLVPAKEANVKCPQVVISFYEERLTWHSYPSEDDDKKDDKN
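HP1-beta protein (50 nM final) preincubated 30 min at room temperature with biotinylated H3(1-18)K9me3 peptide (50 nM) in PBS pH 7.4, 0.01% Tween-20, then compound added for 30 min. AlphaScreen streptavidin donor/nickel chelate acceptor beads (10 ug/mL final), 30 min dark, luminescence read.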
Sfp inh = blocks B. subtilis Sfp PPTase activity; Q9F4F7; Biochemical Sfp PPTase activity, qHTS; Potency, µM, for inactives: largest response in the series, negative = inhibition, most hits filed as inhibitors; actives 3.5% (n = 310,000); AID 1490;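 further: the enzyme is Sfp with the accession as filed and its product quenches rhodamine fluorescence; 0% = enzyme reaction without inhibitor and -100% = no enzyme wells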
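Fluorescence-quenching assay with 15 nM Sfp, 5 uM rhodamine-CoA and 12.5 uM BHQ-2-labelled ybbR peptide in pH 7.6 Hepes/MgCl2 buffer. Enzyme was pre-incubated with compound for 15 min at room temperature. Rate was taken from the 30-min fluorescence change (525/598 nm).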
The depositor's hits bear a star; ? = inconclusive; nt = no result given; [ ] = another dose, or the depositor's remark. The call rests on the fitted dose curve; in most records, active means well fitted curve in the direction sought with a large enough effect; inconclusive means small, poorly fitted or top-dose-only effect, or another doubt; inactive means no such curve, though single readings can be large; an effect the other way counts as inactive or inconclusive. Potency means the concentration at half of the fitted maximal effect.

SMILES	L3MBTL1 inh	JMJD2A Tudor inh	G9a block	BAZ2B block	HP1b binding inh	Sfp inh
CCOc1ccc2nc(SC3CC(=O)N(c4ccc(C)cc4)C3=O)sc2c1 (stereo unspecified)	-14%	-10%	-8%[2.33 µM]	-2%	44%	7%
O=C(c1csnn1)N1CCC2(CC1)CCN(c1ccccn1)CC2	nt	nt	-1%[12.7 µM]	nt	nt	4%
COc1ccc(-c2nc3cnc(N(C)C)nc3n(CCC#N)c2=O)cc1	nt	nt	18%[0.501 µM]	nt	nt	17%
CCOc1ccc(OC(=O)c2cn(-c3ccc(C)cc3)c(=O)c3ccccc23)cc1	nt	50µM*	7%[59 µM]	1%	25%[57 µM]	nt
O=C1c2ccccc2C(Nc2ccc3c(c2)OCCO3)N1Cc1ccc2c(c1)OCO2 (stereo unspecified)	?	40µM*	?	35µM*	-25%	-2%
CN1CCN(c2ccccc2NC(=O)c2ccc(N3CCCCC3)c([N+](=O)[O-])c2)CC1	?	50µM*	?	40µM*	?	?
Cc1cccc(NC(=O)C2CCN(S(=O)(=O)c3ccc4[nH]c5c(c4c3)CCCCC5)CC2)c1	nt	-31%	-42%[59 µM]	-4%	4%	nt
COc1ccc(C2Nc3ccc(Cl)cc3C(=O)N2Cc2ccccc2)cc1COc1ccc(NC(C)=O)cc1 (stereo unspecified)	nt	56µM*	nt	nt	nt	nt
O=C(O)CSc1nnc(CNc2ccc(F)cc2)n1-c1ccccc1	nt	-16%	-128%	79µM*	74%	4%
CC(C)OC(=O)Cn1cc(C#N)c2ccccc21	4%	-9%	-26%	11%	24%	10%
COc1ccc(Cn2c(-c3ccco3)nc3c(c(=O)c4ccccc4n3C)c2=O)cc1	nt	-27%	-48%	-30%	21%	-18%
CCOC(=O)Oc1c(OC)cc(C(=O)O[C@@H]2C[C@@H]3CN4CCc5c([nH]c6cc(OC)ccc56)[C@H]4C[C@@H]3[C@H](C(=O)OC)[C@H]2OC)cc1OC	-14%	?	8.9µM*	?	11%	nt
COc1ccc(-c2cc(C(F)(F)F)nc(SCC(=O)Nc3ccc(C(C)=O)cc3)n2)cc1	nt	-8%	-4%[59 µM]	-5%	12%	nt
CCN1C(=NCCCCO)N[C@@H](c2cccc(C(F)(F)F)c2)C(C(=O)OC)=C1C	14%	?	21%[12.7 µM]	?	47%	16%
Cc1nc2c3ccccc3nc(NNC(=O)CCC(=O)O)n2n1	nt	-7%	?	-14%	23%	nt
CCOC(=O)c1c(C2COc3ccccc3O2)csc1NC(=O)c1ccco1 (stereo unspecified)	-4%[11.4 µM]	32µM*	1.6µM*	?	18µM*	?
CCCOc1ccc(C(=O)Nc2cc(-c3nc4ccccc4[nH]3)ccc2C)cc1	nt	-21%	-26%[59 µM]	-1%	36%	nt
Cn1c(=O)cc(C(=O)N/N=C/c2ccc(F)cc2)[nH]c1=O	nt	-16%	7%	12%	25%	?
COc1ccc2c(C)c(C(=O)O)oc2c1	nt	-25%[57.1 µM]	-18%	2%	63%	5%
CCC(C)NC(=S)Nc1ccc(C(=O)OC)cc1 (stereo unspecified)	0%	0%	8%	3%	35%	12%
COC(=O)CSc1nnc(Cc2ccccc2)n1-c1ccc(C)cc1	?	-1%	14%[59 µM]	-1%	52%	-7%
O=C(N/N=C/c1ccc(O)c(O)c1)c1ccc(CSc2cccc3cccnc23)cc1	nt	?	35µM*	?	?	-11%
c1ccc2c(Nc3nc4c(s3)CCCC4)cccc2c1	-6%	-28%[57.1 µM]	8%[0.0925 µM]	50µM*	?	50µM*
CNC(=O)NC(=S)NC(=O)c1ccc(OC)cc1	4%	16µM*	16%[12.7 µM]	-35%	14%	-22%
Cc1ccsc1/C=C(\C#N)C(=O)Nc1c(C)n(C)n(-c2ccccc2)c1=O	-13%	-14%	?	-31%	30%	-30%
SMILES	L3MBTL1 inh	JMJD2A Tudor inh	G9a block	BAZ2B block	HP1b binding inh	Sfp inh
CC(=O)O[C@H]1C2=C(C(=O)[C@H]3O[C@@H]31)[C@@H]1[C@@H]3[C@@H](C)OC=C4[C@H](O)[C@H]5O[C@@H]5C(=O)[C@]43C2O[C@H]1C	nt	nt	nt	nt	nt	22%
COc1ccc(-n2c(=O)/c(=C\c3cccs3)s/c2=C(/C#N)C(=O)N2CCN(C)CC2)cc1	nt	-13%	50µM*	-18%	26%	5%
N#Cc1ccc2c(c1)C[C@]1(c3ccsc3)Oc3c(c(=O)oc4ccccc34)C2O1	nt	nt	7%[2.33 µM]	13µM*	nt	-16%
CCc1ccc2occ(CC(=O)Nc3ccccc3C(F)(F)F)c2c1	nt	3%	-9%[59 µM]	-11%	20%	nt
CCn1c(Cn2nnc(-c3ccccc3)n2)nnc1SCC(=O)Nc1ccc(N(C)C)cc1	-1%	-27%	13µM*	-5%	23%	12%
S=c1[nH]nc(Cc2ccccc2)n1-c1ccc(Cl)cc1	-6%	79µM*	?	-25%	1%	14%
COc1cc([C@H]2c3[nH]c4ccccc4c3C[C@H]3C(=O)N4[C@@H](c5cc(OC)c(OC)c(OC)c5)c5[nH]c6ccccc6c5C[C@H]4C(=O)N23)cc(OC)c1OC	4%	-8%	?	-22%	29%	23%
Cc1ccc(Nc2c(-c3ccc(C)o3)nc3ccccn23)cc1	nt	?	nt	nt	-14%	nt
COc1ccc(/C=N/NC(=O)c2ccccc2F)cc1CN1CCN(c2ccc(F)cc2)CC1	-15%	-25%	-51%[59 µM]	50µM*	-18%	3%
C#CCOCCOCCOCCNc1nc(N2CCN(C(=O)[C@H]([C@@H](C)CC)n3cc([C@@H](N)CO)nn3)CC2)nc(N2CCN(C(=O)[C@H](CCCCN)n3cc([C@@H](N)C(C)CC)nn3)CC2)n1 (stereo partly specified)	-18%	50µM*	12%[12.7 µM]	50µM*	39%	-14%
CCn1c(SCC(=O)N/N=C(/C)c2ccncc2)nc2ccccc21	-3%	-7%	13%[12.7 µM]	0%	39%	-6%
O=C(Nc1ccc(F)cc1)c1ccc(Cn2nc(N3CCN(c4ccccc4)CC3)ccc2=O)o1	nt	?	-48%[59 µM]	-39%	-11%	nt
CCc1cc(=O)oc2cc(C)cc(OCc3nn[nH]n3)c12	5%	-3%	45µM*	5%	40%	10%
Cc1ccc(S(=O)(=O)Oc2ccc(/C=C3\C(=N)N4N=C(S(C)(=O)=O)SC4=NC3=O)cc2)cc1	nt	35µM*	13µM*	50µM*	-9%[57 µM]	-19%
COc1ccc(/C=C/C(=O)Nc2ccc(S(=O)(=O)Nc3cc(C)nc(C)n3)cc2)cc1OC	nt	-13%	-3%[59 µM]	-13%	-7%	5%
COc1ccc(C(=O)C2CCCN(C(=O)Cn3ccc(C)n3)C2)cc1OC (stereo unspecified)	15%	-11%	18%[0.501 µM]	1%	15%	-8%
O=c1c2sc3ccccc3c2[nH]c(=S)n1CCN1CCOCC1	nt	?	3.5µM*	-21%	21%	45µM*
COc1ccc(C)cc1NC(=O)CN1c2ccccc2S(=O)(=O)c2ccccc21	nt	-15%	0%[59 µM]	-33%	-5%	nt
COc1ccc(-c2nnc(SCC(=O)Nc3ccc(Cl)cc3)s2)cc1	nt	5%	2%[59 µM]	11%	23%[57 µM]	nt
